This is a sample that favours compounds with a hit; in the whole collection about 2.8% have one here.
DAGLB inhibitor – blocks human DAGLB lipase activity | 340,000 compounds, 0.059% hits | inhibition, % at 5.17 µM | AID 504411 | HEK293T DAGLB membrane lysate, EnzChek fluorogenic substrate | Q8NCG7; in the data active means inhibition above about 34%;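 further: 0% = enzyme with vehicle and 100% = wells lacking enzyme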
PAFAH1B2 FP inh – blocks human PAF acetylhydrolase 1b catalytic subunit 2. recombinant PAFAH1B2, FP-rhodamine activity probe, fluorescence polarization. AID 492953. 340,000 compounds, 1.2% hits. inhibition, % at 3.39 µM. P68402;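 active means inhibition above the mean of all tested compounds plus 3 SD, cut at about 24% in these data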;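 further: 0% = enzyme with DMSO and 100% = wells lacking PAFAH1B2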
Target sequence (P68402 whole entry, looked up): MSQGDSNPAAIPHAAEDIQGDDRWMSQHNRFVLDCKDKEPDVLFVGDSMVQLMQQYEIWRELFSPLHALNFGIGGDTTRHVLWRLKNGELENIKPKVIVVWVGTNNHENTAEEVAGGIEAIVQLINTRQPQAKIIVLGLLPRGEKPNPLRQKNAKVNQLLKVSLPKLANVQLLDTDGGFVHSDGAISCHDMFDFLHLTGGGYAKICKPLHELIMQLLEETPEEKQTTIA
PAFAH1B3 FP inh – blocks human PAF acetylhydrolase 1B catalytic subunit 3; Q15102; recombinant PAFAH1B3, FP-rhodamine probe, fluorescence polarization; inhibition, % at 3.39 µM; 340,000 compounds, 0.28% hits;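 active means inhibition above the screen-wide average of all tested compounds plus 3 SD, cut at about 25% in these data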;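 further: 0% = enzyme with DMSO only and 100% = wells lacking PAFAH1B3 protein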
Target sequence (Q15102 whole entry, looked up): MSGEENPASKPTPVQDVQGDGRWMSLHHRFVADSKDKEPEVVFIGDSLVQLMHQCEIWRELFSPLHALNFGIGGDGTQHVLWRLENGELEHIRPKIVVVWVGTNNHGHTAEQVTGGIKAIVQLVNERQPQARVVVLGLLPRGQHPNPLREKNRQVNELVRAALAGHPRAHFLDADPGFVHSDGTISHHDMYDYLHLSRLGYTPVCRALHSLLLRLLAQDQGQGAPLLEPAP
HTRA1 inh – blocks human HTRA1 serine peptidase; recombinant HTRA1, FP-rhodamine activity-based probe, fluorescence polarization; AID 504803; 340,000 compounds, 0.5% hits; inhibition, % at 5.96 µM; in the data active means inhibition above about 36%;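 further: 0% = enzyme with DMSO and 100% = wells lacking enzyme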
pPAFAH inh – inhibitors of human plasma PAF acetylhydrolase (pPAFAH) | Q13093 | recombinant pPAFAH, FP-rhodamine probe fluorescence polarization | inhibition, % at 3.39 µM | 330,000 compounds, 1.5% hits;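 active means inhibition above the mean inhibition across the screen plus 3 SD, cut at about 25% in these data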;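 further: inhibitors block binding of the rhodamine activity-based probe so polarization drops; 0% = enzyme with DMSO and 100% = wells lacking pPAFAH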
PAFAH2 FP inh – inhibitors of human PAFAH2; Q99487; recombinant PAFAH2, FP-rhodamine activity probe, fluorescence polarization; inhibition, % at 3.39 µM; 340,000 compounds, 0.99% hits;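 active means inhibition above the mean over all tested compounds plus 3 SD, cut at about 30% in these data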;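 further: inhibitors block probe labeling of enzyme so polarization drops; 0% = enzyme with DMSO and 100% = wells lacking PAFAH2 protein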
DAGLB inh conf – DAGLB (human) inhibition, confirmation screen | HEK293T DAGLB membrane lysate, EnzChek fluorogenic substrate | inhibition, % at 5.17 µM | AID 504445 | shares compounds with DAGLB inhibitor | 190 compounds, 73% hits;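 active means mean inhibition over triplicate wells above a set limit taken from the primary lipase screen, cut at about 34% in these data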;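 further: 0% = DAGLB with DMSO and 100% = wells lacking DAGLB enzyme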
HTRA1 inh conf – confirmation of human HTRA1 inhibitors | shares compounds with HTRA1 inh | recombinant HTRA1, FP-rhodamine activity-based probe, fluorescence polarization | inhibition, % at 5.96 µM | 1,600 compounds, 66% hits | AID 540248;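 active means mean inhibition over three repeats above a set limit taken from the earlier primary screen, cut at about 37% in these data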;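 further: 0% = HTRA1 with DMSO and 100% = wells lacking HTRA1; inhibitors block probe binding so polarization drops and inhibition rises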
Numbers without * were called inactive.

`Cc1c(CNCCc2ccccc2Cl)c(C(=O)O)c(C)n1-c1ccccc1` gave DAGLB inhibitor -3.7, PAFAH1B2 FP inh 6.5, PAFAH1B3 FP inh 6.8, HTRA1 inh -12.6, pPAFAH inh 2.9 and PAFAH2 FP inh 5.4.
O=C(NNc1c2ccccc2nc2ccccc12)c1ccc(O)cc1O was read as DAGLB inhibitor 39.2*, PAFAH1B2 FP inh 6.0, PAFAH1B3 FP inh 12.6, HTRA1 inh 26.1, pPAFAH inh 20.2, PAFAH2 FP inh -3.8 and DAGLB inh conf 52.9*.
`CC1CCN(C(=O)c2ncn3c2c(=O)[nH]c2cccnc23)CC1` gave DAGLB inhibitor 0.9 and HTRA1 inh 3.2.
Screening CN1c2ccc([N+](=O)[O-])cc2N(C)C1(C)c1ccccc1 (stereo not given) returned DAGLB inhibitor 36.9*, PAFAH1B2 FP inh 4.1, PAFAH1B3 FP inh 0.9, HTRA1 inh 27.5, PAFAH2 FP inh 3.0 and DAGLB inh conf 33.1.
Screening Cc1ncc(N=Nc2ccccc2Cl)c(-c2ccccc2)n1 returned DAGLB inhibitor 10.6, PAFAH1B2 FP inh 2.4, PAFAH1B3 FP inh 5.5, HTRA1 inh 11.4, pPAFAH inh 8.7 and PAFAH2 FP inh 3.9.
For Cc1cccc(CSc2nc3sc(C)c(C)c3c(=O)n2Cc2ccco2)c1 the results were DAGLB inhibitor -16.7, PAFAH1B2 FP inh 0.1, PAFAH1B3 FP inh 1.0, HTRA1 inh -7.3, pPAFAH inh 22.6 and PAFAH2 FP inh 2.6.
CCO/C([O-])=N/c1sn[n+](C)c1C was read as pPAFAH inh -1.7.
For CC(NS(=O)(=O)c1ccc(OCC(=O)NCc2cccnc2)cc1)c1ccccc1 (stereo not given) the results were DAGLB inhibitor 0.8, PAFAH1B2 FP inh 10.5, PAFAH1B3 FP inh 2.3, HTRA1 inh 1.2, pPAFAH inh 9.1 and PAFAH2 FP inh -3.9.
For O=[N+]([O-])c1ccc(N2CCN(c3ccccc3)CC2)cc1 the results were DAGLB inhibitor 34.2*, PAFAH1B2 FP inh 2.4, PAFAH1B3 FP inh 8.7, HTRA1 inh 1.8, pPAFAH inh 2.1, PAFAH2 FP inh -5.0 and DAGLB inh conf 82.3*.
For O=C(O)c1[nH]c2ccccc2c1C(c1cc(Cl)cc([N+](=O)[O-])c1O)c1c(C(=O)O)[nH]c2ccccc12 the results were DAGLB inhibitor 37.1*, PAFAH1B2 FP inh 61.6*, PAFAH1B3 FP inh 8.2, HTRA1 inh 35.0, pPAFAH inh 13.2, PAFAH2 FP inh 12.1 and DAGLB inh conf 31.8.
CSc1ccccc1OCc1cc(C(=O)N(C)C(C)c2nc(C)cs2)no1 (stereo not given) was read as DAGLB inhibitor -1.8, PAFAH1B2 FP inh 0.1, PAFAH1B3 FP inh -5.1, HTRA1 inh -11.1, pPAFAH inh 8.2 and PAFAH2 FP inh 0.8.
For Cc1cccc(C)c1NC(=O)CNC(=O)c1ccc(N2CCCC2)c([N+](=O)[O-])c1 the results were DAGLB inhibitor 0.4, PAFAH1B2 FP inh 6.1, PAFAH1B3 FP inh 8.8, HTRA1 inh -2.9, pPAFAH inh 0.8 and PAFAH2 FP inh -5.6.
N#C/C(=C\c1ccco1)c1nc2ccccc2s1 was read as DAGLB inhibitor -5.0, PAFAH1B2 FP inh -7.4, PAFAH1B3 FP inh 2.8, HTRA1 inh -12.0, pPAFAH inh 3.8 and PAFAH2 FP inh -4.4.
Screening CC(=O)c1ccc(N2CCN(c3ccc(C(F)(F)F)cn3)CC2)cc1 returned DAGLB inhibitor 50.3*, PAFAH1B2 FP inh 1.5, PAFAH1B3 FP inh 6.7, HTRA1 inh -4.4, pPAFAH inh 10.2, PAFAH2 FP inh -0.6 and DAGLB inh conf 70.1*.
Cc1ccc(CN2CC(C(=O)N3CCN(S(=O)(=O)c4c(F)cccc4F)CC3)CC2=O)cc1 (stereo not given) was read as DAGLB inhibitor 1.3, PAFAH1B2 FP inh 3.2, PAFAH1B3 FP inh 18.9, HTRA1 inh 3.3, pPAFAH inh -6.1 and PAFAH2 FP inh -0.3.
Cc1ccc2cc(C3C(C#N)=C(N)Oc4c3ccc3cccnc43)c(=O)[nH]c2c1 (stereo not given) was read as DAGLB inhibitor 36.0*, PAFAH1B2 FP inh 9.4, PAFAH1B3 FP inh 10.3, HTRA1 inh 79.0*, pPAFAH inh 26.6*, PAFAH2 FP inh 12.9, DAGLB inh conf 3.5 and HTRA1 inh conf 57.9*.
Screening N=C1C(c2nc3ccccc3s2)=C(O)CN1NC(=O)c1ccccc1[N+](=O)[O-] returned DAGLB inhibitor 37.4*, PAFAH1B2 FP inh 0.3, PAFAH1B3 FP inh -2.6, HTRA1 inh -0.8, pPAFAH inh 4.7, PAFAH2 FP inh 0.1 and DAGLB inh conf 52.6*.
Screening O=C(NNc1c2ccccc2nc2ccccc12)c1ccccc1O returned DAGLB inhibitor 48.1*, PAFAH1B2 FP inh 14.2, PAFAH1B3 FP inh 13.5, HTRA1 inh 51.3*, pPAFAH inh 32.0*, PAFAH2 FP inh 21.7, DAGLB inh conf 82.1* and HTRA1 inh conf 38.6*.
Screening NS(=O)(=O)c1ccc(N=Nc2c(O)ccc3ccccc23)cc1 returned DAGLB inhibitor 36.8*, PAFAH1B2 FP inh 0.6, PAFAH1B3 FP inh 8.5, HTRA1 inh 11.4, pPAFAH inh 4.2, PAFAH2 FP inh 6.7 and DAGLB inh conf 47.4*.
`Nc1ccc2c(c1)C(=O)c1cc(Cl)c(Cl)cc1-2` gave DAGLB inhibitor 34.2*, PAFAH1B2 FP inh 5.6, PAFAH1B3 FP inh 6.2, HTRA1 inh 31.0, PAFAH2 FP inh 5.2 and DAGLB inh conf 39.5*.
CC1(C)O[C@@H]2[C@@H](CO[C@@]3(COS(N)(=O)=O)OC(C)(C)O[C@@H]23)O1 was read as pPAFAH inh -3.8.
For CCOC(=O)C1(Cc2ccc(Cl)cc2)CCN(C(C)Cc2ccc(O)c(OC)c2)CC1 (stereo not given) the results were DAGLB inhibitor 0.1, PAFAH1B2 FP inh -1.2, PAFAH1B3 FP inh -0.5, HTRA1 inh 2.2, pPAFAH inh 2.1 and PAFAH2 FP inh -2.3.
COc1ccc(Nc2nc(OC)nc(OC)n2)cc1 was read as DAGLB inhibitor 0.6, PAFAH1B2 FP inh -0.8, PAFAH1B3 FP inh 0.7, HTRA1 inh 4.3, pPAFAH inh 7.4 and PAFAH2 FP inh 5.4.
Cc1onc(-c2ccccc2)c1C(=O)N(C)CC(=O)Nc1ccc(F)c(F)c1F was read as DAGLB inhibitor 0.7, PAFAH1B2 FP inh 5.2, PAFAH1B3 FP inh 5.2, HTRA1 inh 2.7, pPAFAH inh 5.8 and PAFAH2 FP inh 14.2.
N#C/C(=C\c1ccc(O)c([N+](=O)[O-])c1)c1nc2ccccc2s1 was read as DAGLB inhibitor 37.5*, PAFAH1B2 FP inh 30.3*, PAFAH1B3 FP inh 31.1*, HTRA1 inh 16.5, PAFAH2 FP inh 44.4* and DAGLB inh conf 38.9*.
`Cc1ccc(S(=O)(=O)c2c(N)n(CCCN(C)C)c3nc4ccccc4nc23)cc1` gave DAGLB inhibitor -0.2, PAFAH1B2 FP inh 5.3, PAFAH1B3 FP inh 13.0, HTRA1 inh -2.6, pPAFAH inh 9.0 and PAFAH2 FP inh 3.5.

Bioassay records (PubChem)
